Shown is part of a subset that was picked to be rich in the strongest signals.
Columns and labels:
Assay in all cases: glycan array binding signal (z-score within array); higher = stronger binding
Settings in all cases: glycan notation: IUPAC condensed, linker removed
[1] = target: Fuc(a1-2)Gal(b1-3)GlcNAc(b1-2)Man(a1-3)[Fuc(a1-2)Gal(b1-3)GlcNAc(b1-2)Man(a1-6)]Man(b1-4)GlcNAc(b1-4)GlcNAc
Summary of the method: (§1)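 The binding signal is a Z-score computed within each array and averaged over linkers. Arrays of the same protein sequence at different concentrations or buffers were also averaged together. Data originate from 3228 arrays in the Consortium for Functional Glycomics database, kept only where the protein sequence was available.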

[2] = target: Fuc(a1-2)Gal(b1-4)[Fuc(a1-3)]GlcNAc(b1-2)Man(a1-3)[Fuc(a1-2)Gal(b1-4)[Fuc(a1-3)]GlcNAc(b1-2)Man(a1-6)]Man(b1-4)GlcNAc(b1-4)GlcNAc
Summary of the method: as §1

[3] = target: Fuc(a1-2)[GalNAc(a1-3)]Gal(b1-4)GlcNAc
Summary of the method: as §1

[4] = target: Fuc(a1-3)[Gal(b1-4)]GlcNAc(b1-4)Gal(b1-4)[Fuc(a1-3)]GlcNAc
Summary of the method: as §1

[5] = target: Fuc(a1-3)[Gal3S(b1-4)]Glc6S
Summary of the method: as §1

[6] = target: Fuc(a1-3)[GalNAc(b1-4)]GlcNAc
Summary of the method: as §1

[7] = target: Fuc(a1-3)[Neu5Ac(a2-3)]Gal(b1-4)GlcNAc(b1-3)GalNAc
Summary of the method: as §1

[8] = target: Gal(b1-3)GalNAc(a1-3)[Fuc(a1-2)]Gal(b1-4)GlcNAc
Summary of the method: as §1

[9] = target: Gal(b1-3)[Fuc(a1-4)]GlcNAc(b1-2)Man(a1-3)[Gal(b1-3)[Fuc(a1-4)]GlcNAc(b1-2)Man(a1-6)]Man(b1-4)GlcNAc(b1-4)GlcNAc
Summary of the method: as §1

[10] = target: Gal(b1-4)Glc6S
Summary of the method: as §1

[11] = target: Gal(b1-4)GlcNAc(b1-3)Gal(b1-3)GlcNAc
Summary of the method: as §1

[12] = target: Gal(b1-4)GlcNAc(b1-3)Gal(b1-4)GlcNAc
Summary of the method: as §1

[13] = target: Gal(b1-4)GlcNAc(b1-3)[GlcNAc(b1-6)]Gal(b1-4)GlcNAc
Summary of the method: as §1

[14] = target: Gal6S(b1-4)GlcNAc6S
Summary of the method: as §1

[15] = target: GalNAc(b1-4)GlcNAc(b1-2)Man(a1-3)[GalNAc(b1-4)GlcNAc(b1-2)Man(a1-6)]Man(b1-4)GlcNAc(b1-4)GlcNAc
Summary of the method: as §1

[16] = target: GlcA(b1-3)GlcNAc
Summary of the method: as §1

[17] = target: GlcNAc(b1-2)Man(a1-3)[GlcNAc(b1-2)Man(a1-6)]Man(b1-4)GlcNAc(b1-4)GlcNAc
Summary of the method: as §1

[18] = target: GlcNAc(b1-4)GlcNAc(b1-4)GlcNAc
Summary of the method: as §1

[19] = target: GlcNAc(b1-6)GalNAc
Summary of the method: as §1

[20] = target: Man(a1-2)Man(a1-3)Man
Summary of the method: as §1

[21] = target: Neu5Ac(a2-3)Gal(b1-4)GlcNAc(b1-2)Man(a1-3)[GlcNAc(b1-2)Man(b1-4)GlcNAc(b1-2)Man(a1-6)]Man(b1-4)GlcNAc(b1-4)GlcNAc
Summary of the method: as §1

[22] = target: Neu5Ac(a2-3)Gal(b1-4)GlcNAc(b1-3)Gal(b1-3)GlcNAc
Summary of the method: as §1

[23] = target: Neu5Ac(a2-3)Gal(b1-4)GlcNAc6S
Summary of the method: as §1

[24] = target: Neu5Ac(a2-3)Gal(b1-4)[Fuc(a1-3)]GlcNAc6S
Summary of the method: as §1

[25] = target: Neu5Ac(a2-3)[Neu5Ac(a2-6)]GalNAc
Summary of the method: as §1

[26] = target: Neu5Ac(a2-6)Gal(b1-4)GlcNAc(b1-2)Man(a1-3)[Gal(b1-4)GlcNAc(b1-2)Man(a1-6)]Man(b1-4)GlcNAc(b1-4)GlcNAc
Summary of the method: as §1

[27] = target: Neu5Ac(a2-6)Gal(b1-4)GlcNAc(b1-3)Gal(b1-4)GlcNAc
Summary of the method: as §1

[28] = target: Neu5Ac(a2-6)Gal(b1-4)GlcNAc6S
Summary of the method: as §1

[29] = target: Neu5Ac(a2-8)Neu5Ac(a2-8)Neu5Ac(a2-3)Gal(b1-4)Glc
Summary of the method: as §1

[30] = target: Neu5Ac(a2-8)Neu5Ac(a2-8)Neu5Ac(a2-8)Neu5Ac(a2-3)[GalNAc(b1-4)]Gal(b1-4)Glc
Summary of the method: as §1

[31] = target: Neu5Ac(b2-6)GalNAc
Summary of the method: as §1

[32] = target: Fuc(a1-2)Gal(b1-3)[Fuc(a1-4)]GlcNAc(b1-2)Man(a1-3)[Fuc(a1-2)Gal(b1-3)[Fuc(a1-4)]GlcNAc(b1-2)Man(a1-6)]Man(b1-4)GlcNAc(b1-4)GlcNAc
Summary of the method: as §1

[33] = target: Fuc(a1-2)[Gal(a1-3)]Gal(b1-4)Glc
Summary of the method: as §1

[34] = target: Fuc(a1-2)[Gal(a1-4)]Gal(b1-4)GlcNAc
Summary of the method: as §1

[35] = target: Fuc(a1-2)[GalNAc(a1-4)]Gal(b1-4)GlcNAc
Summary of the method: as §1

[36] = target: Gal(a1-3)[Gal(a1-4)]Gal(b1-4)GlcNAc
Summary of the method: as §1

[37] = target: Gal(b1-2)Gal
Summary of the method: as §1

[38] = target: Gal(b1-4)GlcNAc(b1-2)Man(a1-3)[Gal(b1-4)GlcNAc(b1-2)Man(a1-6)]Man(b1-4)GlcNAc(b1-4)GlcNAc
Summary of the method: as §1

[39] = target: Gal(b1-4)GlcNAc(b1-3)Gal(b1-4)GlcNAc(b1-3)Gal(b1-4)GlcNAc
Summary of the method: as §1

[40] = target: Gal3S(b1-3)[Fuc(a1-4)]GlcNAc
Summary of the method: as §1

[41] = target: Gal3S6S(b1-4)GlcNAc6S
Summary of the method: as §1

[42] = target: GalNAc(a1-3)GalNAc
Summary of the method: as §1

[43] = target: GalNAc(b1-3)GalNAc
Summary of the method: as §1

[44] = target: Glc(a1-6)Glc(a1-6)Glc
Summary of the method: as §1

[45] = target: Glc(b1-6)Glc
Summary of the method: as §1

[46] = target: GlcA(b1-6)Gal
Summary of the method: as §1

[47] = target: GlcNAc(a1-4)Gal(b1-4)GlcNAc(b1-3)Gal(b1-4)GlcNAc(b1-3)Gal(b1-4)GlcNAc
Summary of the method: as §1

[48] = target: GlcNAc(a1-4)Gal(b1-4)GlcNAc(b1-3)Gal(b1-4)[Fuc(a1-3)]GlcNAc(b1-3)Gal(b1-4)[Fuc(a1-3)]GlcNAc
Summary of the method: as §1

[49] = target: GlcNAc(a1-6)Gal(b1-4)GlcNAc
Summary of the method: as §1

[50] = target: GlcNAc(b1-4)[GlcNAc(b1-6)]GalNAc
Summary of the method: as §1

[51] = target: Man(a1-6)Man
Summary of the method: as §1

[52] = target: Neu5Ac(a2-3)Gal(b1-3)GlcNAc(b1-3)Gal(b1-3)GlcNAc
Summary of the method: as §1

[53] = target: Neu5Ac(a2-3)Gal(b1-3)GlcNAc6S
Summary of the method: as §1

[54] = target: Neu5Ac(a2-3)Gal(b1-4)[Fuc(a1-3)]GlcNAc(b1-3)Gal(b1-4)GlcNAc
Summary of the method: as §1

[55] = target: Neu5Ac(a2-3)Gal(b1-4)[Fuc(a1-3)]GlcNAc(b1-6)[Gal(b1-3)]GalNAc
Summary of the method: as §1

[56] = target: Neu5Ac(a2-3)Gal6S(b1-4)[Fuc(a1-3)]GlcNAc
Summary of the method: as §1

[57] = target: Neu5Ac(a2-3)GalNAc
Summary of the method: as §1

[58] = target: Neu5Ac(a2-6)Gal(b1-4)GlcNAc(b1-3)Gal(b1-4)GlcNAc(b1-3)Gal(b1-4)GlcNAc
Summary of the method: as §1

B1: HHL-2 (Homo sapiens), P07307 (protein)
chain: MAKDFQDIQQLSSEENDHPFHQGEGPGTRRLNPRRGNPFLKGPPPAQPLAQRLCSMVCFSLLALSFNILLLVVICVTGSQSEGHRGAQLQAELRSLKEAFSNFSSSTLTEVQAISTHGGSVGDKITSLGAKLEKQQQDLKADHDALLFHLKHFPVDLRFVACQMELLHSNGSQRTCCPVNWVEHQGSCYWFSHSGKAWAEAEKYCQLENAHLVVINSWEEQKFIVQHTNPFNTWIGLTDSDGSWKWVDGTDYRHNYKNWAVTQPDNWHGHELGGSEDCVEVQPDGRWNDDFCLQVYRWVCEKRRNATGEVA
[1]
  glycan array binding signal (z-score): -0.497
[2]
  glycan array binding signal (z-score): 2.08
[3]
  glycan array binding signal (z-score): -0.68
[4]
  glycan array binding signal (z-score): -0.334
[5]
  glycan array binding signal (z-score): -0.68
[6]
  glycan array binding signal (z-score): -0.451
[7]
  glycan array binding signal (z-score): 6.72
[8]
  glycan array binding signal (z-score): -0.536
[9]
  glycan array binding signal (z-score): 0.043
[10]
  glycan array binding signal (z-score): -0.52
[11]
  glycan array binding signal (z-score): -0.728
[12]
  glycan array binding signal (z-score): -0.474
[13]
  glycan array binding signal (z-score): -0.539
[14]
  glycan array binding signal (z-score): 3.54
[15]
  glycan array binding signal (z-score): 3.17
[16]
  glycan array binding signal (z-score): -0.012
[17]
  glycan array binding signal (z-score): -0.677
[18]
  glycan array binding signal (z-score): 2.8
[19]
  glycan array binding signal (z-score): -0.738
[20]
  glycan array binding signal (z-score): -0.028
[21]
  glycan array binding signal (z-score): 2.39
[22]
  glycan array binding signal (z-score): 3.56
[23]
  glycan array binding signal (z-score): -0.075
[24]
  glycan array binding signal (z-score): 0.012
[25]
  glycan array binding signal (z-score): -0.847
[26]
  glycan array binding signal (z-score): 0.34
[27]
  glycan array binding signal (z-score): -0.539
[28]
  glycan array binding signal (z-score): 2.18
[29]
  glycan array binding signal (z-score): 3.59
[30]
  glycan array binding signal (z-score): 0.721
[31]
  glycan array binding signal (z-score): -0.379

B2: MRCL (Homo sapiens), NP_872425.1 (protein)
chain: ATKVHFPFHTCDLRIDGDCFMVSSEADTYYRARMKCQRKGGVLAQIKSQKVQDILAFYLGRLETTNEVTDSDFETRNFWIGLTYKTAKDSFRWATGEHQAFTSFAFGQPDNHGLVWLSAAMGFGNCVELQASAAFNWNNQRCKTRNRYICQFAQEHISRWGPGS
[1]
  glycan array binding signal (z-score): 3.42
[32]
  glycan array binding signal (z-score): 0.034
[33]
  glycan array binding signal (z-score): 2.33
[34]
  glycan array binding signal (z-score): -0.456
[35]
  glycan array binding signal (z-score): 3.1
[4]
  glycan array binding signal (z-score): -0.365
[36]
  glycan array binding signal (z-score): 0.889
[37]
  glycan array binding signal (z-score): -0.726
[38]
  glycan array binding signal (z-score): -0.358
[39]
  glycan array binding signal (z-score): 4.88
[13]
  glycan array binding signal (z-score): 4.12
[40]
  glycan array binding signal (z-score): -0.239
[41]
  glycan array binding signal (z-score): 0.67
[42]
  glycan array binding signal (z-score): -0.581
[43]
  glycan array binding signal (z-score): -0.074
[44]
  glycan array binding signal (z-score): -0.679
[45]
  glycan array binding signal (z-score): -0.712
[46]
  glycan array binding signal (z-score): 0.237
[47]
  glycan array binding signal (z-score): 1.88
[48]
  glycan array binding signal (z-score): 1.11
[49]
  glycan array binding signal (z-score): 5.62
[50]
  glycan array binding signal (z-score): -0.523
[51]
  glycan array binding signal (z-score): 0.948
[52]
  glycan array binding signal (z-score): -0.295
[53]
  glycan array binding signal (z-score): -0.562
[54]
  glycan array binding signal (z-score): -0.637
[55]
  glycan array binding signal (z-score): -0.645
[56]
  glycan array binding signal (z-score): -0.64
[57]
  glycan array binding signal (z-score): -0.424
[58]
  glycan array binding signal (z-score): -0.367

Reference: the supplement of paper PMC8728848
